# Rows were chosen to be rich in hits. Some 3.1% of all compounds tested hit in one or more screens of this group.
# p53null 32C tox = selectivity test: cytotoxicity in p53 null cells, permissive temperature | H1299-neo p53 null cells, ATP luminescence, 24 h, 32C | Potency, µM (titrated, usually from 46.1 µM), for inactives: top-dose activity change, negative = cytotoxicity, most hits filed as cytotoxic | 0.62% of 55,000 active | AID 903;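 note: potency is the fitted concentration of half-maximal effect; 0% = DMSO only and -100% = full killing by 100 µM tamoxifen; nearly all actives have a fitted effect of over 55% in size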
#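 Overnight 37C seeding (600 cells/well) of H1299-neo preceded a 24 hr, 32C exposure to compounds up to 46 uM. ATP levels, read by luminescence after 20 min at RT, indicated surviving cells.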
# PMP22 txn prim = modulators of PMP22 gene transcription in S16 Schwann cells. S16 Pmp22-F2sN Schwann cells, FLuc/NLuc coincidence luminescence, 24 h. Potency, µM (titrated, usually from 57.5 µM), for the others: at the highest dose activity change, negative = inhibition, actives largely listed as inhibitors. 2% of 43,000 active. AID 1508649; active = clear falling dose curves in both reporters; inconclusive = both reporters move, but less clearly or upward; inactive = either reporter flat; the % is the NLuc reporter signal; note: potency is the fitted concentration of half-maximal effect; % is set by controls: 0 for no effect and ±100 for the full control effect
#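 qHTS, 1536-well. Cells seeded, compounds added by pin tool, 24 h 37C. Nano-Glo reagent 1 (lysis/FLuc), 10 min RT, read; Stop&Glo, 10 min RT, read NLuc.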
# mTORC1 inh = mTORC1 pathway inhibition measured by phospho-rpS6; 0.78% of 44,000 active; Tsc2-/- p53-/- MEF, phospho-rpS6 immunofluorescence/PI, 24 h; Potency, µM (highest dose often 38.3 µM), without a hit: at the top dose activity change, negative = inhibition, hits mostly inhibitors;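 note: potency is the fitted concentration of half-maximal effect; plate controls were DMSO for no effect and rapamycin for full effect; nearly all actives have a fitted effect of over 50% in size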
#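 Immunofluorescence of rpS6 phosphorylation in Tsc2-/-, p53-/- MEFs after 24 h compound exposure, normalized to propidium iodide signal. Activity is expressed as % positive cells, thresholded with 7.5 nM rapamycin.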
# S16 viability = S16 Schwann cell cytotoxicity; S16 Pmp22-F2sN Schwann cells viability, CellTiter-Glo, 24 h; Potency, µM (titrated, usually from 57.5 µM), inactives show at the highest dose activity change, negative = cytotoxicity, hits mostly cytotoxic; 0.48% of 43,000 active; AID 1508642; note: potency is the fitted concentration of half-maximal effect; % is set by controls: 0 for no effect and ±100 for the full control effect; nearly all actives have a fitted effect of over 65% in size
#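 CellTiter-Glo counter-screen, qHTS, 1536-well. Cells: S16(c9) Pmp22-F2sN, 500-1,000/well in DMEM + 10% FBS. Cpd 23 nL pin transfer, 24 h, 37C/5% CO2. Read: luminescence, CCD imager.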
# p53null 39C tox = p53 null cell cytotoxicity, nonpermissive temperature; 0.97% of 55,000 active; AID 904; H1299 p53-null (neo) cells, 39C, ATPlite viability, 24 h; Potency, µM (highest dose often 46.1 µM), for inactives: at the top dose activity, negative = cell killing, actives largely listed as cytotoxic;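 note: potency is the fitted concentration of half-maximal effect; 0% = DMSO only and -100% = full killing by 100 µM tamoxifen; nearly all actives have a fitted effect of over 50% in size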
#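 Luminescent ATP signal reported cell survival after H1299 lines (neo, p53 null; or p53 A138V) received up to 46 uM compound and 24 hr incubation at 39C.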
# OvCa metastasis = inhibitors of ovarian cancer cell adhesion and invasion in omental model. Potency, µM (highest dose often 45.8 µM), for the others: at the top dose activity change, negative = inhibition, most hits filed as inhibitors. SKOV3ip1-GFP adhesion/invasion on 3D omental model, fluorescence. 0.1% of 46,000 active;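 note: potency is the fitted concentration of half-maximal effect; plate controls were DMSO wells for no effect and tomatine positive control wells for full effect; nearly all actives have a fitted effect of over 65% in size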
#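 A 3D layer of primary human omental fibroblasts, mesothelial cells, fibronectin and collagen I, grown 48 hr, received SKOV3ip1-GFP cells in serum-free medium plus compounds at 0.36-46 umol/L. After 2 hr RT and 16 hr 37 C, fixed adherent GFP cells were counted; normalized to DMSO and tomatine.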
# NLuc sat counter = inhibits NanoLuc at saturating substrate, PMP22 counter-screen; shares compounds with PMP22 txn prim; Secreted NLuc enzyme (filtered S16 cell medium), Nano-Glo luminescence; Potency, µM (doses to about 57.5 µM), for inactives: at the highest dose activity change, negative = inhibition, usual class: inhibitors; 4% of 690 active; note: potency is the fitted concentration of half-maximal effect; % is set by controls: 0 for no effect and ±100 for the full control effect
# NLuc Km counter = NanoLuc inhibition at Km substrate, PMP22 artifact check; shares compounds with PMP22 txn prim; Potency, µM (series often up to 57.5 µM), without a hit: at the highest dose activity change, negative = inhibition, actives largely listed as inhibitors; 5% of 690 active; secreted NLuc enzyme, coelenterazine luminescence, Km conditions; AID 1508639; note: potency is the fitted concentration of half-maximal effect; % is set by controls: 0 for no effect and ±100 for the full control effect
# FLuc ctr PMP22 = counter-screen for PMP22 expression modulators: firefly luciferase inhibition | shares compounds with PMP22 txn prim | purified P. pyralis FLuc, luminescence, 10 min | Potency, µM (titrated, usually from 57.5 µM), without a hit: at the highest dose activity, negative = inhibition, hits mostly inhibitors | 690 tested, under 10 active | AID 1508640; note: % of control where 0% means no effect
# Target sequence (P08659 whole entry, looked up): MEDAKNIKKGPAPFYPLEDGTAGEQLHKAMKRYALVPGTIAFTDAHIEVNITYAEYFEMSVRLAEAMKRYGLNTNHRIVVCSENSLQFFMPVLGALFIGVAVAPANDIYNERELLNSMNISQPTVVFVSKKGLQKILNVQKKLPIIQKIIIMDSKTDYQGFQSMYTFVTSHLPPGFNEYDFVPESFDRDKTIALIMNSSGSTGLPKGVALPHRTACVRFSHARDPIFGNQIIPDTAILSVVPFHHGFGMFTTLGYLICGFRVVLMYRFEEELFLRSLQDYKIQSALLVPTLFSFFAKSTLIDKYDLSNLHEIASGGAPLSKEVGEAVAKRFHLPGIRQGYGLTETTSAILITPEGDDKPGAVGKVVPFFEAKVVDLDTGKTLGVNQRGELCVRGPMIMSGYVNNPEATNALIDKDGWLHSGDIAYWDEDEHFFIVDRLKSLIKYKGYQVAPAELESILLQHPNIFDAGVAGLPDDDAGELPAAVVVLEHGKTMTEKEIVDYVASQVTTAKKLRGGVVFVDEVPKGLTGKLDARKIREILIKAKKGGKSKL
# S16 viab conf = confirmation of cytotoxicity in S16 Pmp22-F2sN Schwann cells (luciferase reporters placed in the Pmp22 gene). 7% of 690 active. S16 Schwann cells viability, CellTiter-Glo ATP luminescence, 24 h. shares compounds with PMP22 txn prim. Potency, µM (series often up to 57.5 µM), without a hit: at the top dose activity change, negative = viability loss, actives largely listed as cytotoxic; note: potency is the fitted concentration of half-maximal effect; % is set by controls: 0 for no effect and ±100 for the full control effect
# PMP22 txn cnf = PMP22 transcription modulation, confirmatory. shares compounds with PMP22 txn prim. Potency, µM (top dose mostly 57.5 µM), inactives show at the highest dose activity change, negative = inhibition, hits mostly inhibitors. S16 Schwann cells Pmp22-F2sN, dual luciferase, 24 h. 22% of 690 active. AID 1508646; active = clear falling dose curves in both reporters; inconclusive = both reporters move, but less clearly or upward; inactive = either reporter flat; the % is the FLuc reporter signal; note: potency is the fitted concentration of half-maximal effect
# * marks the source's active call; other numbers are inactive results; i = inactive; u = inconclusive; x = no result shown; [ ] = another dose, or the depositor's remark. Unless noted, calls come from the whole dose curve; as a rule, active = well fitted curve in the direction sought with a large enough effect; inconclusive = small, poorly fitted or top-dose-only effect, or another doubt; inactive = no such curve, though single readings can be large; an effect the other way counts as inactive or inconclusive.
SMILES,p53null 32C tox,PMP22 txn prim,mTORC1 inh,S16 viability,p53null 39C tox,OvCa metastasis,NLuc sat counter,NLuc Km counter,FLuc ctr PMP22,S16 viab conf,PMP22 txn cnf
CCSc1nnc2c(n1)OC(c1ccc(C)cc1)N(C(C)=O)c1ccccc1-2 (stereo unspecified),43%,u,-2%,-25%,0%,i,u,-17%,5%,-4%,-7%
CCOC(=O)c1ccc(NC(=O)CSc2c3c(nc4cc(Cl)ccc24)CCCC3)cc1,0%,u,2%,10%,-11%,27%,x,x,x,x,x
Clc1ccc(-c2noc3ncnc(N4CCCCC4)c23)cc1,4%,12µM*,-24%,-21%,-4%,-3%,-7%,5%,-5%,-7%,-38%
CCC(=O)N1CCc2cc(Br)cc(S(=O)(=O)N3CCC(C(=O)NC(C)(C)C)CC3)c21,6%,-34%,-1%,17%,-24%,i,-17%,-3%,-12%,-2%,-6%
Cc1cc(N2CCCCC2)nc2ccc(NC(=O)/C=C/c3ccccc3Cl)cc12,-2%,u,-15%,u,3%,-22%,x,x,x,x,x
Cc1ccc(/C=C/C(=O)Nc2ccc(S(N)(=O)=O)cc2)o1,-7%,8%,-6%,5%,-5%,10%,x,x,x,x,x
CCNc1nc(NC(C)(C)C)nc(Oc2ccc(=O)n(-c3ccccc3)n2)n1,0%,u,-9%,-1%,-6%,5%,-9%,-3%,-7%,-13%,-33%
CCOc1cc(CNc2ccc(O)cc2)ccc1OCc1ccc(Cl)cc1,2%,7.8µM*,u,u,u,-16%,17µM*,19µM*,u,-5%,-40%
Nc1ncnc2c1c(-c1cccc(OCc3ccccc3)c1)cn2C1CC(CN2CCCC2)C1 (stereo unspecified),x,x,x,x,x,-18%,x,x,x,x,x
CCOC(=O)c1c(-c2ccccc2)oc2ccc(N(C(C)=O)S(=O)(=O)c3ccccc3)cc12,6%,x,6%,x,-12%,-9%,x,x,x,x,x
Cc1cccc(-c2nnn3c2nc(NCCC(C)C)c2ccccc23)c1,-3%,13µM*,-2%,8%,17%,28%,-2%,0%,-1%,16%,-1%
CCOC(=O)c1cc2c(=O)n3ccccc3nc2n(Cc2ccco2)c1=NC(=O)c1cccc(C)c1,-8%,u,-1%,u,7%,30%,x,x,x,x,x
Cc1ccc(-n2c(=O)c3ccc(C(=O)NCc4ccccc4Cl)cc3n(CC(=O)Nc3ccc(C)cc3C)c2=O)cc1,1%,15µM*,-8%,11%,-5%,i,-6%,4%,6%,u,8.5µM*
CCN1C(=O)c2ccccc2S(=O)c2ccc(C(=O)N3CCN(c4cccc(Cl)c4)CC3)cc21 (stereo unspecified),-11%,18µM*,-5%,-4%,-2%,i,3.9µM*,3.4µM*,-1%,-5%,u
Cc1cc(Nc2ncc3c(n2)N(C)C(=O)N(c2cc(NC(=O)c4cccc(C(F)(F)F)c4)ccc2C)C3)n(C)n1,x,x,x,x,x,2%,x,x,x,x,x
COc1ccc2nc(NC(=O)c3nc(SCc4cccc(C)c4)ncc3Cl)sc2c1,1%,10µM*,3%,4%,-20%,i,-9%,5%,5%,u,u
Cc1ccc(C2=Nc3ccc(Cl)cc3OC2)cc1,x,x,x,x,x,-1%,x,x,x,x,x
COc1nnc(-c2ccc(N3CCCCC3)c(NC(=O)c3ccccc3)c2)c2ccccc12,15%,14µM*,-2%,u,-9%,i,u,u,5%,0%,u
COc1ccc(OCC(=O)NCc2ccc3c(c2)CCN3C(=O)c2cccc(C)c2)cc1,-19%,20µM*,u,-22%,16%,u,u,-19%,-21%,-13%,u
CCOC(=O)N1CCN(Cc2nc3cc(NC(=O)CC)ccc3n2C(C)C)CC1,6%,5.3µM*,u,-17%,-11%,0%,-5%,-3%,1%,7%,u
CCc1ccccc1NC(=O)c1cc2c(Cl)nc3ccccc3c2s1,-2%,10µM*,-1%,16%,13%,i,-17%,u,-1%,3%,5%
O=C(O)CCNc1cc(N2CCc3ccccc3CC2)nc(-c2ccccn2)n1,x,x,x,x,x,-4%,x,x,x,x,x
COc1cccc(NS(=O)(=O)c2cc(-c3cnc(C4CC4)o3)ccc2C)c1,-13%,8.5µM*,-10%,u,u,i,u,15µM*,7%,-7%,2.9µM*

# Source: PubChem
